# Screening results deposited in PubChem by several laboratories.
# Rin1-Abl PPI inh = human Rin1-Abl interaction inhibition; TR-FRET Rin1/Abl binding, biochemical; inhibition, % at 7.35 µM; hit rate 0.4% among 360,000; in the data active = inhibition above about 5%, passing the limit was not always enough
# LEDGF integ inh = blocks HIV-1 LEDGF/p75-dependent DNA integration. TR-FRET IN-LEDGF/p75 DNA integration, Eu/Cy5. inhibition, % at 3.7 µM. hit rate 0.64% among 370,000;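 active = inhibition above the screen-wide mean plus 3 SD, cut at about 13% in these data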;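 note: signal is the Cy5 over europium emission ratio at 671 and 618 nm; 0% = plate median of compound wells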
# proKLK7 act = proKLK7 (human) activation, primary screen. hit rate 0.9% among 370,000. activation, % at 7 µM. purified proKLK7, EDANS-DABCYL substrate fluorescence; 100% is mature enzyme control, 0% vehicle. P49862;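 active = activation above the mean of all tested compounds plus 3 SD, computed per campaign excluding outliers beyond control limits, cut at about 13% in these data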
# MBD2 inh = blocks human MBD2 binding to methylated DNA; Q9UBB5; TR-FRET, MBD2 binding to methylated oligonucleotide; inhibition, % at 4.4 µM; hit rate 0.31% among 370,000; AID 686964; in the data active = inhibition above about 13%
# Neddyl block = cullin neddylation inhibition. P61081+Q13564. TR-FRET cullin neddylation, biochemical. calls only at 25 µM. hit rate 0.58% among 360,000; in the data active = inhibition above about 36%
# UHRF1 binding = human UHRF1 methylated DNA binding inhibitors; UHRF1 binding to methylated oligo, TR-FRET; inhibition, % at 4.4 µM; hit rate 0.75% among 370,000; in the data active = inhibition above about 21%;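 note: UHRF1 SRA domain binding a hemimethylated CpG hairpin DNA probe; 0% = median of test compound wells and 100% = reference inhibitor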
# Neddyl inh conf = cullin neddylation inhibition, confirmation. shares compounds with Neddyl block. TR-FRET cullin neddylation biochemical assay. calls only at 25 µM. hit rate 13% among 1,800. AID 652217; in the data active = inhibition above about 40%;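 note: neddylation substrate is the cullin 1 ring ligase complex with SKP2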
# An asterisk follows results filed as active; i = inactive; · = no result given; + = active, no number. Shown are actives, neighbours in structure and some others; about 3.1% of the full set was active somewhere.
SMILES,Rin1-Abl PPI inh,LEDGF integ inh,proKLK7 act,MBD2 inh,Neddyl block,UHRF1 binding,Neddyl inh conf
COc1ccc(-c2[nH]c(-c3cccc(OC)c3)nc2SCC(=O)NCc2ccco2)cc1,2,10,1,-4,+,-1,i
COc1cc2c(cc1OC)-c1cc(NC3CCCC3)nc(=O)n1CC2,-6,-2,5,0,+,0,i
CCc1ccccc1N(CC(=O)NCc1ccco1)C(=O)CCC(=O)Nc1nccs1,3,-2,0,7,i,3,·
Cc1cccc(N(C(=O)c2snc(C(N)=O)c2N)C(C(=O)NCC2CCCO2)c2cccs2)c1 (stereo not drawn),-1,0,0,-3,+,-1,i
COc1ccccc1CNC(=O)COC(=O)c1cc(-c2ccco2)nc2ccccc12,3,10,1,20*,i,31*,·
O=C(NC1=NCCS1)c1ccc(Cl)c(S(=O)(=O)N2CCOCC2)c1,2,8,-1,-1,i,-1,·
O=C(NC1CCN(Cc2ccccc2)CC1)c1cccc(OC(F)F)c1,-1,-1,0,-2,i,0,·
CC(=O)c1cccc(Nc2nc(-c3ccccc3)nc3ccccc23)c1,-11,-6,0,0,i,1,·
CCCN1CCN(CCCNC(=O)c2cc3c(=O)oc4ccc(C)cc4c3s2)CC1,-5,3,0,0,i,-7,·
CCN(CC)C(=O)[C@H]1CC(CC(=O)NCc2ccco2)C(=O)N2CCc3c([nH]c4ccc(OC)cc34)[C@]12C (stereo partly drawn),1,4,0,-2,i,2,·
COc1ccc2oc(=O)c(C(=O)NCCc3ccc(OC)c(OC)c3)cc2c1,-1,1,0,-4,+,-2,i
CCc1cc(C(c2ccc(OC)c(OC)c2)N2CCOCC2)c(NC(=O)c2ccccc2)s1 (stereo not drawn),0,-2,0,5,+,1,i
CCOC(=O)c1cc(NCc2cccs2)ccc1N1CCOCC1,3,-5,-1,2,+,0,i
CCN1CCN(C(=O)c2cnn3c(C(F)F)cc(-c4ccc(C)cc4)nc23)CC1,-2,-2,13*,-3,+,-2,·
COc1ccc(Cl)cc1NC(=O)c1nnn(CC(=O)Nc2ccc(C)c(C)c2)c1N,-2,1,0,3,+,5,i
COCc1cc(C)nc2sc(C(=O)N3CCN(c4ccccc4)CC3)c(N)c12,2,-3,1,-4,+,-2,i
CC(=O)CC[C@H]1CC[C@]2(CCCN(C(=O)C(C)(C)C)C2)O1,·,-3,0,-1,·,0,·
N#Cc1c2c(c(NCCOCCO)n3c1nc1ccccc13)CCCC2,-7,-8,6,-1,+,3,+
COc1ccc(NC(=O)C(c2ccncc2)n2c(=O)c(-c3ccccc3)nc3ccccc32)cc1 (stereo not drawn),·,-2,5,0,+,-1,i
CCCOc1ccc(-c2c(C(=O)N/N=C(\C)c3ccco3)nnn2-c2nonc2N)cc1,0,-2,0,-4,+,0,i
COc1ccc(-c2cnc3ccccc3n2)cc1NC(=O)CNC(=O)c1ccccc1,0,-2,0,-3,+,0,i
O=C(NCc1ccc2c(c1)OCO2)c1ccc(CS(=O)(=O)c2cccc(C(F)(F)F)c2)o1,3,1,1,4,i,0,·
COc1ccc(-c2cc(C(=O)N(C)CCc3ccc(OC)c(OC)c3)c3ccccc3n2)cc1,3,-3,-3,0,+,-1,i
CCC(=O)Nc1ccc(N2CCOCC2)c(S(=O)(=O)Nc2ccc(Cl)cc2)c1,0,2,0,-2,i,45*,·
CN1CCc2c1nc1ccccc1c2NC(=O)CN1CCCC1,1,7,-3,10,+,1,i
SMILES,Rin1-Abl PPI inh,LEDGF integ inh,proKLK7 act,MBD2 inh,Neddyl block,UHRF1 binding,Neddyl inh conf
COc1ccc(-c2cc(C(F)(F)F)nc(-n3cncn3)n2)cc1,0,1,7,-5,·,-3,·
CCN(CC)CCCNC(=O)c1cc2c(=O)n(C)c3ccccc3c2n1C,-2,-2,0,2,+,3,i
CC1(C)Cc2c(c(-c3ccco3)nc3sc4c(NCCN5CCOCC5)ncnc4c23)CO1,-2,-3,-16,-3,+,4,i
COc1ccc(C[C@H]2c3cc(O)c(OC)cc3CC[N+]2(C)[O-])cc1O (stereo partly drawn),-2,0,0,-2,+,-8,+
O=C(O)c1cc2cc(OCc3ccccc3)ccc2[nH]1,0,2,0,-2,+,5,i
COc1ccccc1-c1ccc(OCCCN2CCC(C(O)(c3ccccc3)c3ccccc3)CC2)cc1,·,1,-1,6,·,-3,·
Cc1ccc(-n2nc3c(=O)n(CC(=O)NC4CCCCC4)nc(C)c3c2C)cc1,2,2,0,2,i,-4,·
COC(=O)c1ccccc1N/C=C1\CCc2c(c(C)nn2-c2ccccn2)C1=O,-2,-3,-1,-2,+,0,i
CCCN(CCC)CCCNC(=O)c1cn(CCOC)c(=O)c2c1c1ccccc1n2C,-3,0,0,3,+,15,i
COc1ccccc1Nc1cc(C)nc2c(C)ccc([N+](=O)[O-])c12,-1,0,0,0,+,0,i
O=C(Nc1ccc(Cl)c(Cl)c1)N(CCCN1CCOCC1)Cc1cccnc1,-4,2,1,5,i,-3,·
COc1ccc(C(C)=O)cc1CSC(=S)N1CCSCC1,·,-4,-1,-4,·,-2,·
CCCCc1ccc(NC(=O)C(=O)NCCN2CCN(Cc3ccc([N+](=O)[O-])cc3)CC2)cc1,2,1,0,1,i,0,·
COc1cc(NC(=O)CSc2nc3ccccc3n2-c2ccccc2)c(C)cc1[N+](=O)[O-],-3,-3,0,2,+,4,i
Cc1cc(C(=O)Nc2ccc(F)cc2)n(-c2ccccc2)n1,·,-3,0,5,·,-1,·
O=C1CC2(CCCCC2)Oc2ccc(Cl)cc21,5,-1,-1,-4,+,4,i
O=C(CC1C(=O)NCCN1C/C=C/c1ccccc1)NCCc1cnccn1 (stereo not drawn),1,0,0,1,i,0,·
CCOC(=O)CSC1=C(C#N)C(c2ccc(Cl)cc2)C(C(=O)OC)C(=O)N1 (stereo not drawn),0,0,1,-6,i,-1,·
CCOc1ccccc1C1C(C#N)=C(N)Oc2cc(N)ccc21 (stereo not drawn),-1,12,11,-4,+,-5,i
Cc1cc(F)ccc1S(=O)(=O)Nc1ccccc1C(=O)NCc1cccnc1,-1,2,2,5,+,-2,i
O=C(O)c1ccc(NC(=O)C2C3CCC(O3)C2C(=O)O)cc1 (stereo not drawn),3,1,1,2,i,1,·
CCCOC(=O)C1=C(C)N(C)C(=O)NC1c1cc2c(cc1[N+](=O)[O-])OCO2 (stereo not drawn),6,3,10,10,+,8,i
CCOC(=O)c1[nH]c(C)c(C(=O)OCc2c(C)noc2C)c1C,-1,-2,0,5,i,22*,·
